Reference: the supplement of paper PMC12350171
Where a name gives a salt, the structure may show the parent alone.

Experiments:
Details in all cases: 20 µM
[1] = tested on: Salmonella enterica typhimurium; assay: growth AUC normalised to DMSO control (fraction of control); higher = less growth inhibition, active = hit call of the paper
Outline: (§1)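 Three biological replicates were carried out, with OD578 read hourly for 24 h. Before inoculation at a starting OD578 of 0.01, pathogens were passaged anaerobically twice; plates were pre-reduced mGAM containing 20 μM compound and 1% DMSO, sealed with breathable membranes, and the Haemophilus parainfluenzae medium carried added hemin and NAD. Area under each growth curve was calculated by the trapezoidal rule up to the exponential-to-stationary transition and normalised to DMSO controls on the same plate.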

Shigella flexneri = assay: as above
Outline: as §1

Vibrio cholerae = assay: as above
Outline: as §1

[2] = tested on: Yersinia pseudotuberculosis; assay: as above
Outline: as §1

P. vulgatus RND KO = assay: growth AUC normalised to DMSO control (median) (fraction of control); higher = less growth inhibition, active = hit call of the paper
Outline: (§2)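 Anaerobic growth was tracked hourly at OD578 for 24 h in 96-well plates of mGAM seeded at OD578 0.01 with each approved-drug library compound at 20 μM and 1% DMSO. Strains had first been passaged twice overnight without oxygen. Three biological replicates were run. The reported median is the area under the curve, calculated by the trapezoidal rule on curves truncated at entry into stationary phase and normalised to vehicle wells on the same plate.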

P. vulgatus WT = assay: as above
Outline: as §2

[3] = tested on: S. enterica typhimurium WT; assay: as above
Outline: as §2

[4] = tested on: S. enterica typhimurium tolC KO; assay: as above
Outline: as §2

Measured: growth AUC normalised to DMSO control
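Throughout, for growth AUC normalised to DMSO control (median): active when median AUC fell below 0.1.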

CC1(C)O[C@@H]2[C@@H](CO[C@@]3(COS(N)(=O)=O)OC(C)(C)O[C@@H]23)O1 [Topiramate]
inactive: [1] 0.985 | Shigella flexneri 1.02 | Vibrio cholerae 1.02 | [2] 1.01 | P. vulgatus RND KO 0.961 | P. vulgatus WT 0.967 | [3] 0.996 | [4] 0.992

CC1=C(/C=C/C(C)=C/C=C/C(C)=C\C(=O)O)C(C)(C)CCC1 [Isotretinoin]
inactive: [1] 0.994 | Shigella flexneri 0.992 | Vibrio cholerae 1 | [2] 1 | P. vulgatus RND KO 1.01 | P. vulgatus WT 0.989 | [3] 0.999 | [4] 1

CC[C@H](C)C(=O)O[C@H]1CCC=C2C=C[C@H](C)[C@H](CC[C@@H]3C[C@@H](O)CC(=O)O3)[C@H]21 [Mevastatin]
inactive: [1] 1 | Shigella flexneri 1.01 | Vibrio cholerae 1.02 | [2] 0.974 | P. vulgatus RND KO 0.952 | P. vulgatus WT 0.989 | [3] 1.01 | [4] 0.922

CC(CNC1CCCCC1)OC(=O)c1ccccc1 (configuration not stated) [Hexylcaine hydrochloride]
inactive: [1] 0.993 | Shigella flexneri 0.97 | Vibrio cholerae 0.996 | [2] 0.986 | P. vulgatus RND KO 1 | P. vulgatus WT 1.01 | [3] 0.995 | [4] 0.992

CCCNCC(O)COc1ccccc1C(=O)CCc1ccccc1 (configuration not stated) [Propafenone hydrochloride]
inactive: [1] 1 | Shigella flexneri 0.994 | Vibrio cholerae 0.979 | [2] 0.99 | P. vulgatus RND KO 1.03 | P. vulgatus WT 1.05 | [3] 0.988 | [4] 0.948

C#C[C@]1(O)CC[C@H]2[C@@H]3CCc4cc(O)ccc4[C@H]3CC[C@@]21C [Ethinylestradiol]
inactive: [1] 0.985 | Shigella flexneri 1.02 | Vibrio cholerae 0.996 | [2] 1.03 | P. vulgatus RND KO 0.913 | P. vulgatus WT 0.913 | [3] 0.998 | [4] 0.985

CN(c1nccc(=O)[nH]1)C1CCN(c2nc3ccccc3n2Cc2ccc(F)cc2)CC1 [Mizolastine]
inactive: [1] 1.02 | Shigella flexneri 1.04 | Vibrio cholerae 1.02 | [2] 1.01 | P. vulgatus RND KO 0.929 | P. vulgatus WT 0.921 | [3] 1.01 | [4] 0.906

CCc1cc(C(N)=S)ccn1 [Ethionamide]
inactive: [1] 0.991 | Shigella flexneri 0.963 | Vibrio cholerae 0.998 | [2] 0.975 | P. vulgatus RND KO 1 | P. vulgatus WT 0.986 | [3] 0.996 | [4] 0.994

COc1c(N2C[C@@H]3CCCN[C@@H]3C2)c(F)cc2c(=O)c(C(=O)O)cn(C3CC3)c12 [Moxifloxacin]
active: [1] 0.00585 | Shigella flexneri 0.0275 | Vibrio cholerae 0.0211 | [2] 0.0337 | P. vulgatus RND KO 0.017 | P. vulgatus WT 0.0128 | [3] 0.0075 | [4] 0.00519

CN(C)[C@@H]1C(=O)C(C(=O)NCNCCCC[C@H](N)C(=O)O)=C(O)[C@@]2(O)C(=O)C3=C(O)c4c(O)cccc4[C@@](C)(O)[C@H]3C[C@@H]12 [Lymecycline]
inactive: Shigella flexneri 0.947 | [2] 1.01 | P. vulgatus RND KO 0.779 | P. vulgatus WT 0.835 | [3] 0.94 | [4] 0.94
active: [1] 0.903 | Vibrio cholerae 0.448

CS(=O)(=O)Nc1ccc([N+](=O)[O-])cc1Oc1ccccc1 [Nimesulide]
inactive: [1] 0.985 | Shigella flexneri 0.953 | Vibrio cholerae 0.907 | [2] 0.984 | P. vulgatus RND KO 0.983 | P. vulgatus WT 0.979 | [3] 0.988 | [4] 0.984

CN[C@@H]1[C@H](O[C@H]2[C@H](O[C@H]3[C@H](O)[C@@H](O)[C@H](N=C(N)N)[C@@H](O)[C@@H]3N=C(N)N)O[C@@H](C)[C@]2(O)C=O)O[C@@H](CO)[C@H](O)[C@H]1O [Streptomycin sulfate]
inactive: [1] 1.02 | Shigella flexneri 1.05 | Vibrio cholerae 1.06 | [2] 0.965 | P. vulgatus RND KO 1.05 | P. vulgatus WT 1.09 | [3] 0.983 | [4] 1

CCCCCCCN(CC)CCCC(O)c1ccc(NS(C)(=O)=O)cc1 (configuration not stated) [Ibutilide fumarate]
inactive: [1] 0.991 | Shigella flexneri 0.961 | Vibrio cholerae 0.964 | [2] 0.989 | P. vulgatus RND KO 1.01 | P. vulgatus WT 0.991 | [3] 0.996 | [4] 1.01

CN1CCCCC1CCN1c2ccccc2Sc2ccc([S+](C)[O-])cc21 (configuration not stated) [Mesoridazine besylate]
inactive: [1] 0.993 | Shigella flexneri 0.978 | Vibrio cholerae 0.949 | [2] 1.01 | P. vulgatus RND KO 0.941 | P. vulgatus WT 0.885 | [3] 0.997 | [4] 0.944

CN1CCN(CCCN2c3ccccc3Sc3ccc(S(=O)(=O)N(C)C)cc32)CC1 [Thioproperazine dimesylate]
inactive: [1] 0.999 | Shigella flexneri 0.986 | Vibrio cholerae 0.968 | [2] 1 | P. vulgatus RND KO 1.03 | P. vulgatus WT 1.01 | [3] 0.994 | [4] 0.96

CN(C)CCC[C@@]1(c2ccc(F)cc2)OCc2cc(C#N)ccc21 [Escitalopram oxalate]
inactive: [1] 1 | Shigella flexneri 0.991 | Vibrio cholerae 0.976 | [2] 0.99 | P. vulgatus RND KO 1.01 | P. vulgatus WT 1 | [3] 0.989 | [4] 0.982

O=C(O)COCCN1CCN(C(c2ccccc2)c2ccc(Cl)cc2)CC1 (configuration not stated) [Cetirizine dihydrochloride]
inactive: [1] 1 | Shigella flexneri 0.994 | Vibrio cholerae 0.988 | [2] 0.981 | P. vulgatus RND KO 1 | P. vulgatus WT 1.01 | [3] 1.01 | [4] 0.994

CC(C)(C)c1ccc(C(O)CCCN2CCC(C(O)(c3ccccc3)c3ccccc3)CC2)cc1 (configuration not stated) [Terfenadine]
inactive: [1] 1.01 | Shigella flexneri 0.999 | Vibrio cholerae 0.982 | [2] 1.03 | P. vulgatus RND KO 0.907 | P. vulgatus WT 0.892 | [3] 1.01 | [4] 0.88

NCc1ccccc1CC(=O)N[C@@H]1C(=O)N2C(C(=O)O)=C(CSc3nnnn3CC(=O)O)CS[C@H]12 [Ceforanide]
active: [1] 0.00985 | Shigella flexneri 0.0434 | Vibrio cholerae 0.0984 | [2] 0.023 | P. vulgatus RND KO 0.00761 | P. vulgatus WT 0.014 | [3] 0.00887 | [4] 0.00597

CCOc1ccc(Cc2nccc3cc(OCC)c(OCC)cc23)cc1OCC [Ethaverine hydrochloride]
inactive: [1] 1.01 | Shigella flexneri 1.04 | Vibrio cholerae 1 | [2] 1.01 | P. vulgatus RND KO 1 | P. vulgatus WT 0.998 | [3] 1 | [4] 0.969

COc1ccc2[nH]c([S+]([O-])Cc3ncc(C)c(OC)c3C)nc2c1 (configuration not stated) [Omeprazole]
inactive: [1] 0.958 | Shigella flexneri 0.998 | Vibrio cholerae 1.05 | [2] 1 | P. vulgatus RND KO 1.02 | P. vulgatus WT 1.03 | [3] 1 | [4] 0.952

C[C@H]1O[C@H](O[C@H]2[C@H](O)[C@@H](O)[C@@H](O[C@@H]([C@H](O)[C@@H](O)C=O)[C@H](O)CO)O[C@@H]2CO)[C@H](O)[C@@H](O)[C@@H]1N[C@H]1C=C(CO)[C@@H](O)[C@H](O)[C@H]1O [Acarbose]
inactive: [1] 1.04 | Shigella flexneri 0.995 | Vibrio cholerae 0.999 | [2] 1.01 | P. vulgatus RND KO 1.01 | P. vulgatus WT 0.884 | [3] 1.03 | [4] 1

OC(CCN1CCCC1)(c1ccccc1)C1CCCCC1 (configuration not stated) [Procyclidine hydrochloride]
inactive: [1] 0.975 | Shigella flexneri 0.953 | Vibrio cholerae 0.937 | [2] 0.984 | P. vulgatus RND KO 0.96 | P. vulgatus WT 0.941 | [3] 1.01 | [4] 0.983

O=C(CCCCC(=O)Nc1c(I)cc(I)c(C(=O)O)c1I)Nc1c(I)cc(I)c(C(=O)O)c1I [Iodipamide]
inactive: [1] 0.986 | Shigella flexneri 0.998 | Vibrio cholerae 0.995 | [2] 1 | P. vulgatus RND KO 1.01 | P. vulgatus WT 1 | [3] 0.999 | [4] 1.01

CCOc1ccccc1OC(c1ccccc1)C1CNCCO1 (configuration not stated) [Reboxetine mesylate]
inactive: [1] 0.991 | Shigella flexneri 0.986 | Vibrio cholerae 1.01 | [2] 0.995 | P. vulgatus RND KO 1.01 | P. vulgatus WT 1.01 | [3] 1 | [4] 0.988

COc1ccccc1N1CCN(CC(O)COc2cccc3ccccc23)CC1 (configuration not stated) [Naftopidil dihydrochloride]
inactive: [1] 1.01 | Shigella flexneri 1 | Vibrio cholerae 0.894 | [2] 0.991 | P. vulgatus RND KO 0.933 | P. vulgatus WT 0.971 | [3] 1.01 | [4] 0.914

CN1C(=O)OC(C)(C)C1=O [Trimethadione]
inactive: [1] 0.996 | Shigella flexneri 0.943 | Vibrio cholerae 0.982 | [2] 0.992 | P. vulgatus RND KO 0.971 | P. vulgatus WT 0.977 | [3] 0.999 | [4] 1

CCCCNc1ccc(C(=O)OCCOCCOCCOCCOCCOCCOCCOCCOCCOC)cc1 [Benzonatate]
inactive: [1] 1.01 | Shigella flexneri 0.993 | Vibrio cholerae 0.996 | [2] 0.989 | P. vulgatus RND KO 1.01 | P. vulgatus WT 0.954 | [3] 1 | [4] 1

O=C1CCc2ccc(OCCCCN3CCN(c4cccc(Cl)c4Cl)CC3)cc2N1 [Aripiprazole]
inactive: [1] 1.02 | Shigella flexneri 1.03 | Vibrio cholerae 1.02 | [2] 1.01 | P. vulgatus RND KO 0.889 | P. vulgatus WT 0.891 | [3] 1.01 | [4] 0.92
